Measured values from PubChem BioAssay AID1159580 (chemical genetic matrix, 2015).
In all, about 5,500 compounds went through this assay and about 2,000 (36%) were called active. Roughly 18% stayed inconclusive and do not appear here. Cut-off read from the data, not from the text of the source: active = normalized growth mostly below about 0.91 (no sharp cut-off); inconclusive = no clear call, values can overlap the other calls; inactive = mostly above about 0.92. This is one part of the list.

Test: chemical genetic growth profiling, strain panel (AID 1159580);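 note: tested at 20 µM; growth read once vehicle control cultures reached saturation at 30 °C; 1 = growth at the plate median or of vehicle wells; lower values mean less growth of the strain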
Settings: S. cerevisiae deletion strains, growth OD

Measured: normalized growth

Cc1cc(=O)oc2cc(O)cc(O)c12
inactive: locus YAL021C, strain ccr4, active compounds read low 0.968 | locus YAL026C, strain drs2, active compounds read low 0.96 | locus YAL030W, strain snc1, active compounds read low 0.952 | locus YBL061C, strain skt5, active compounds read low 0.958 | locus YBR009C, strain hhf1, active compounds read low 0.949 | locus YBR023C, strain chs3, active compounds read low 0.949 | locus YBR171W, strain sec66, active compounds read low 0.965 | locus YBR231C, strain swc5, active compounds read low 0.975 | locus YBR279W, strain paf1, active compounds read low 0.969 | locus YCL011C, strain gbp2, active compounds read low 0.95 | locus YCL016C, strain dcc1, active compounds read low 0.966 | locus YCL061C, strain MRC1, active compounds read low 0.983 | locus YCL069W, strain vba3, active compounds read low 0.965 | locus YCR088W, strain abp1, active compounds read low 0.958 | locus YDL005C, strain med2, active compounds read low 0.961 | locus YDL040C, strain nat1, active compounds read low 0.958 | locus YDR001C, strain nth1, active compounds read low 0.957 | locus YDR069C, strain doa4, active compounds read low 0.941 | locus YDR137W, strain rgp1, active compounds read low 0.962 | locus YDR159W, strain sac3, active compounds read low 0.932 | locus YDR195W, strain ref2 0.925 | locus YDR297W, strain sur2, active compounds read low 0.96 | locus YDR334W, strain swr1, active compounds read low 0.948 | locus YDR335W, strain msn5, active compounds read low 0.978 | locus YDR392W, strain spt3, active compounds read low 0.938 | locus YEL003W, strain gim4, active compounds read low 0.978 | locus YEL037C, strain rad23, active compounds read low 0.929 | locus YEL061C, strain CIN8 (second series), active compounds read low 0.951 | locus YER015W, strain faa2, active compounds read low 0.998 | locus YER016W, strain bim1, active compounds read low 0.965 | locus YER111C, strain swi4, active compounds read low 0.949 | locus YER155C, strain BEM2 (second series), active compounds read low 0.932 | locus YFR010W, strain ubp6, active compounds read low 0.943 | locus YGL167C, strain pmr1, active compounds read low 0.943 | locus YGL173C, strain kem1, active compounds read low 0.97 | locus YGL227W, strain vid30, active compounds read low 0.95 | locus YGL240W, strain doc1, active compounds read low 0.971 | locus YGL253W, strain hxk2, active compounds read low 0.995 | locus YHR013C, strain ard1, active compounds read low 0.948 | locus YHR027C, strain rpn1, active compounds read low 0.964 | locus YHR142W, strain chs7, active compounds read low 0.94 | locus YJL092W, strain hpr5, active compounds read low 0.969 | locus YJL095W, strain BCK1 (second series), active compounds read low 0.974 | locus YJL115W, strain asf1, active compounds read low 0.958 | locus YJL129C, strain trk1, active compounds read low 0.946 | locus YJL154C, strain vps35, active compounds read low 0.971 | locus YJL164C, strain tpk1, active compounds read low 0.978 | locus YJL166W, strain qcr8, active compounds read low 0.983 | locus YJL187C, strain SWE1, active compounds read low 0.968 | locus YKL160W, strain elf1, active compounds read low 0.981 | locus YKR026C, strain gcn3, active compounds read low 0.944 | locus YKR091W, strain srl3, active compounds read low 0.962 | locus YLL001W, strain dnm1, active compounds read low 0.948 | locus YLL026W, active compounds read low 0.97 | locus YLL041C, strain sdh2, active compounds read low 0.977 | locus YLR027C, strain aat2, active compounds read low 0.945 | locus YLR221C, strain rsa3, active compounds read low 0.977 | locus YLR258W, strain gsy2, active compounds read low 0.966 | locus YLR262C, strain YPT6 (second series), active compounds read low 0.977 | locus YLR320W, strain mms22, active compounds read low 0.962 | locus YLR342W, strain FKS1, active compounds read low 0.958 | locus YLR357W, strain rsc2, active compounds read low 0.939 | locus YLR370C, strain arc18, active compounds read low 0.932 | locus YLR384C, strain iki3, active compounds read low 0.957 | locus YML120C, strain ndi1, active compounds read low 0.954 | locus YMR058W, strain fet3, active compounds read low 0.967 | locus YMR125W, strain sto1, active compounds read low 0.935 | locus YMR129W, active compounds read low 0.969 | locus YMR205C, strain PFK2, active compounds read low 0.932 | locus YMR231W, strain pep5, active compounds read low 1 | locus YNL071W, strain lat1, active compounds read low 0.972 | locus YNL209W, strain ssb2, active compounds read low 0.965 | locus YNL248C, strain rpa49, active compounds read low 0.996 | locus YNL322C, strain KRE1 (second series), active compounds read low 0.95 | locus YNR049C, strain mso1, active compounds read low 0.954 | locus YOR001W, strain rrp6, active compounds read low 0.979 | locus YOR070C, strain gyp1, active compounds read low 0.973 | locus YOR080W, strain dia2, active compounds read low 0.965 | locus YOR083W, strain WHI5, active compounds read low 0.988 | locus YOR106W, strain vam3, active compounds read low 0.964 | locus YOR265W, strain rbl2, active compounds read low 0.976 | locus YOR270C, strain vph1, active compounds read low 0.894 | locus YOR290C, strain snf2, active compounds read low 0.939 | locus YPL051W, strain arl3, active compounds read low 0.982 | locus YPL078C, strain atp4, active compounds read low 0.969 | locus YPL106C, strain sse1, active compounds read low 0.927 | locus YPL240C, strain hsp82, active compounds read low 0.985
